This is part of a sample that, as a whole, favours compounds with a hit. Of some 83,000 tested, about 20% had one in any assay.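 How to read the values: 0–100, growth inhibition (40 = 60% inhibited); 0, no net growth; -100 to 0, cell death (-40 = 40% of starting cells died; -100 = all dead).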 Values without a mark were called inactive. The source made the active and inactive calls. How the source made its calls: active means growth percent below 10; inactive means the rest.
What was measured:
Test in all cases: NCI-60 one-dose screen, 48 h (100 = growth as untreated, 0 = no growth, -100 = all killed)
Conditions in all cases: 10 µM
NCI-H23 lung = test system: NCI-H23 lung
NCI-H226 lung = test system: NCI-H226 lung
NCI-H322M lung = test system: NCI-H322M lung
HOP-62 NSCLC = test system: HOP-62 NSCLC
NCI-H460 lung = test system: NCI-H460 lung
HOP-92 NSCLC = test system: HOP-92 NSCLC
NCI-H522 lung = test system: NCI-H522 lung
A549/ATCC NSCLC = test system: A549/ATCC NSCLC
786-0 renal = test system: 786-0 renal
COLO 205 colon = test system: COLO 205 colon
DU-145 prostate = test system: DU-145 prostate
K-562 leukemia = test system: K-562 leukemia
MALME-3M melanoma = test system: MALME-3M melanoma
MDA-MB-231 breast = test system: MDA-MB-231 breast
RXF 393 renal = test system: RXF 393 renal
SF-268 CNS = test system: SF-268 CNS
SF-295 CNS = test system: SF-295 CNS
SF-539 CNS = test system: SF-539 CNS
UACC-257 melanoma = test system: UACC-257 melanoma
M14 melanoma = test system: M14 melanoma

| SMILES | growth (NCI-H23 lung) | growth (NCI-H226 lung) | growth (NCI-H322M lung) | growth (HOP-62 NSCLC) | growth (NCI-H460 lung) | growth (HOP-92 NSCLC) | growth (NCI-H522 lung) | growth (A549/ATCC NSCLC) | growth (786-0 renal) | growth (COLO 205 colon) | growth (DU-145 prostate) | growth (K-562 leukemia) | growth (MALME-3M melanoma) | growth (MDA-MB-231 breast) | growth (RXF 393 renal) | growth (SF-268 CNS) | growth (SF-295 CNS) | growth (SF-539 CNS) | growth (UACC-257 melanoma) | growth (M14 melanoma) |
| --- | --- | --- | --- | --- | --- | --- | --- | --- | --- | --- | --- | --- | --- | --- | --- | --- | --- | --- | --- | --- |
| CCCCCCCCCCCCCCCCCCCC(=O)NCCc1c[nH]c2ccc(OC(=O)NOCCOCCOCCOCCOCCOCCOCCOCCOCCOCCOCCOCCOCCOCCOCCOCCOCCOCCOCCOCCOCCOCCOC)cc12 | 9.6% (active) | -23.3% (active) | -8.92% (active) | -30.7% (active) | 16% | -17.5% (active) | -83.4% (active) | 8.54% (active) | 35.4% | -100% (active) | 21.4% | 8.69% (active) | 8.02% (active) | -74.1% (active) | 12% | 16.5% | -28.5% (active) | -13.8% (active) | 6.88% (active) | -18.8% (active) |
| COc1ccc(C(=O)Nc2ccc(-c3ccc4c(c3)NC(=O)/C4=C\c3ccc[nH]3)cc2)cc1 | 41.5% | -4.15% (active) | 86.6% | 63.1% | 14.9% | 97.5% | 64.2% | 74.4% | 20.4% | 48.1% | -25.7% (active) | 67.5% | 50.9% | 25.6% | 8.7% (active) | 0.17% (active) | -76.1% (active) | 76.8% | 77.5% | 28.1% |
| CC(=O)Nc1ccc(-c2cn(-c3cccc(C(=O)Nc4cc(C(F)(F)F)cc(C(F)(F)F)c4)c3)nn2)cn1 | -68.6% (active) | -68% (active) | -15.6% (active) | -61.1% (active) | -71.6% (active) | -52% (active) | -11.2% (active) | -26.1% (active) | -42.8% (active) | -62.2% (active) | -47.5% (active) | -66.1% (active) | -48.3% (active) | -72.5% (active) | -69.4% (active) | -7.7% (active) | -89.1% (active) | -83.7% (active) | -4.2% (active) | 4.5% (active) |
| COC(=O)C(Cc1ccc(O)c(O)c1)NC(=O)C(CSC/C=C(\C)CCCC(C)CCCC(C)CCCC(C)C)NC(C)=O (stereo not given) | 31.1% | 30.3% | 67.1% | 26.5% | 18.9% | 18.5% | -85.6% (active) | 18.9% | 51.4% | 3.84% (active) | 75.5% | 5.33% (active) | 87.4% | 38.1% | 48.3% | 27.6% | 1.8% (active) | -34.7% (active) | 56.4% | 13.9% |
| Nc1nc2c(F)c(F)c(F)c(F)c2s1 | 102% | 98.6% | 103% | 92.6% | 107% | 90.5% | 89.5% | 99.4% | 85.1% | 114% | 114% | 93.1% | 103% | 116% | 109% | 97.8% | 96% | 99% | 104% | 113% |
| CCN1CCN(Cc2ccc(NC(=O)c3cccc(-n4cc(-c5ccc(NC(C)=O)nc5)nn4)c3)cc2C(F)(F)F)CC1 | 93% | 99.9% | 125% | 121% | 100% | 72.6% | 74.7% | 96.4% | 58.5% | 57.3% | 104% | -28.4% (active) | 53.1% | 75.8% | 102% | 123% | 93.1% | 73.1% | 87% | 78.3% |
| O=C(c1ccccc1)n1ccc(-c2cc3cc(Br)ccc3oc2=O)n1 | 19% | 27.5% | 31.1% | 20% | 9.4% (active) | 34.7% | 1.16% (active) | 33.9% | 16.1% | 11% | 37.3% | 19.9% | 36.8% | 32% | 45.2% | 36.5% | 24.4% | 10.5% | 2.91% (active) | -4.71% (active) |
| CN1C(=O)/C(=C/c2nccs2)SC1=S | 80.8% | 87.2% | 83.7% | 111% | 91% | 92.4% | 77.7% | 98.5% | 105% | 119% | 91.2% | 66.8% | 82.1% | 87.5% | 103% | 104% | 93.2% | 95.4% | 85.4% | 87.2% |
| CC(=O)OC[C@@]1(C)C2CC[C@]3(C)C(CC=C4C5CC(C)(C)CC[C@]5(C(=O)Nc5ccccc5)CC[C@]43C)[C@@]2(C)C[C@@H](OC(C)=O)[C@@H]1OC(C)=O (stereo not given in full) | 40.2% | 40.6% | 61.1% | 32.8% | 32% | 40.1% | 42% | 39.6% | 45.7% | 45.5% | 44.9% | 12.7% | 54.3% | 60.6% | 64.2% | 52.5% | 19.9% | 41.6% | 18.5% | 50.9% |
| COc1ccccc1[C@H]1C(C(=O)c2ccc(Cl)cc2)C2(N[C@@H]1c1ccccc1)C(=O)Nc1ccc(Cl)cc12 (stereo not given in full) | -1.97% (active) | 4.06% (active) | 32.9% | 26% | 8.58% (active) | 7.15% (active) | -5.89% (active) | 15.8% | 8.8% (active) | -69.7% (active) | 10.5% | 1.21% (active) | -24.8% (active) | 4.86% (active) | -29.4% (active) | 26.3% | 2.46% (active) | -16.6% (active) | 22.4% | 28.4% |
| CNCc1cccc2c1OCCCCCC[C@@](C)(O)CC1(CC1)S(=O)(=O)c1ccc(cc1)-c1cnc(N)c(n1)C(=O)N2 | -95.4% (active) | -75.7% (active) | -96.8% (active) | -84.3% (active) | -74.8% (active) | -67.8% (active) | -87.2% (active) | -79.5% (active) | -82.9% (active) | -89.9% (active) | -84.5% (active) | -37.5% (active) | -75.2% (active) | -92.8% (active) | -94.2% (active) | -64.2% (active) | -100% (active) | -98.9% (active) | -75% (active) | -38.6% (active) |
| COc1cc(/C=N/NC(=O)c2ccc3nc(-c4ccc(Cl)cc4)[nH]c3c2)cc(OC)c1OC | -68.4% (active) | -50.5% (active) | 3.86% (active) | -77.5% (active) | -34.8% (active) | -64.5% (active) | -44.2% (active) | 29.2% | -4.1% (active) | -9.12% (active) | -28.7% (active) | -12.4% (active) | -92.8% (active) | -74.5% (active) | -84.3% (active) | -33.9% (active) | -73.7% (active) | -95.7% (active) | -47.7% (active) | -28% (active) |
| O=c1cc(-c2ccccc2)oc2cc(OCCCNCc3ccccc3)cc(O)c12 | -91% (active) | 46.4% | 31% | 21.3% | -53.4% (active) | -9.75% (active) | -62.6% (active) | 26.2% | -48% (active) | -88% (active) | 13.2% | -20.1% (active) | -94.3% (active) | -43.1% (active) | -56.7% (active) | 25.2% | -81.8% (active) | -97.3% (active) | -69.7% (active) | -76% (active) |
| N#Cc1c(Cl)nc(SCc2ccc(F)cc2)nc1-c1ccc(F)cc1 | 95.7% | 71.3% | 92.2% | 101% | 103% | 74.8% | 74.6% | 91.6% | 95.4% | 120% | 92.5% | 69.8% | 112% | 94.6% | 89.7% | 96.2% | 90% | 91.9% | 100% | 103% |
| CC1=C2C(=C[C@@](C)(COCOCCCl)[C@@H]2O)C(=O)[C@](C)(O)C12CC2 | -81.7% (active) | -39.2% (active) | -18.2% (active) | -51.1% (active) | -11% (active) | -14.6% (active) | -74.4% (active) | -1.86% (active) | -36.2% (active) | -73.7% (active) | -11.1% (active) | 8.32% (active) | -84.9% (active) | -44.7% (active) | -78.4% (active) | -9.66% (active) | -30.2% (active) | -65% (active) | -30.3% (active) | -16% (active) |

— PubChem BioAssay (NCI)
